Screening results as filed in PubChem BioAssay.
This is a sample that favours compounds with a hit; in the whole collection about 2.2% have one here.
HIF-2a inh – HIF-2a reporter inhibitors, primary screen, luminescence, 786-0 RCC cells | 786-0 RCC cells HIF-2a reporter, luciferase luminescence, overnight | inhibition, % at 18.8 µM | actives 0.72% (n = 360,000) | AID 624352, 2012;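 active = inhibition of the luminescence signal of 40% or more relative to plate controls, in a single-dose primary screen at 18.75 µM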
hiPSC survival – enhancers of single-cell hiPSC survival, primary screen, ATPlite luminescence; actives 0.044% (n = 360,000); 100% = ROCK inhibitor wells, 0% = DMSO; AID 602274, 2012; survival enhancement, % at 20 µM; in the data active = survival enhancement above about 18%;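 also: cells exposed to compounds for 16 hours before the ATP read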
CF NFkB block – inhibitors of PAF-induced NF-kB signaling, primary screen, cell-based, GFP fluorescence, uHTS; actives 0.86% (n = 360,000); inhibition, % at 5 µM; KKLEB NF-kB-GFP reporter, GFP fluorescence overnight;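 active = at least 50% inhibition at 5 µM, scaled per plate between neutral and stimulator controls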;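 also: PAF is a Pseudomonas aeruginosa culture filtrate used as stimulus; plate controls were PAF-stimulated DMSO wells for no effect and unstimulated DMSO wells for full effect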
PPC-1+TRAIL kill – compounds killing PPC-1 cancer cells with TRAIL present, primary screen, TRAIL potentiator project, ATPLite luminescence, uHTS; PPC-1 cells + TRAIL, ATPLite viability luminescence; cell killing (% activity), % at 4 µM or 5 µM; actives 0.41% (n = 220,000); AID 1443, 2008;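 active = cell killing above 50% in the first pass at 4 µM, then a duplicate retest at 5 µM averaging 50% or more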;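 also: plate controls were cells with TRAIL plus DMSO for no effect and medium-only wells lacking cells for full effect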
KKLEB cytotox – cytotoxicity in KKLEB CF airway cells, primary screen, cytotoxicity control for CF NF-kB inhibitor project, cell-based, uHTS, fluorescence assay plates; KKLEB CF airway cells viability, ATPlite luminescence, overnight; active compounds read low; cells stimulated with P. aeruginosa culture filtrate; activity change (cytotoxicity), % at 5 µM; actives 0.36% (n = 360,000); AID 602141, 2011;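 active = corrected activity change at or below -50% at 5 µM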
TRAIL sens C8 – viability loss with TRAIL in NB7+C8 cells, primary screen, TRAIL sensitizer project, cell-based, ATPlite luminescence. inhibition (viability loss, TRAIL sensitization), % at 10 µM. actives 1% (n = 360,000);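 active = compounds causing at least 50% loss of cell viability in the single-dose screen, relative to plate controls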
PPC-1 tox – cytotoxicity in PPC-1 cells, confirmation, cytotoxicity control for TRAIL apoptosis potentiator project, cell-based, ATP content luminescence; shares compounds with PPC-1+TRAIL kill; PPC-1 viability, ATPlite luminescence, overnight; cytotoxicity, % at 5 µM; actives 50% (n = 1,200); AID 1447, 2008;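 active = reconfirmed compounds whose average cytotoxicity reaches 50% or more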;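 also: 0% = DMSO-treated cells and 100% = wells holding medium but no cells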
* marks the source's active call; other numbers are inactive results; . = no result shown.

SMILES | HIF-2a inh | hiPSC survival | CF NFkB block | PPC-1+TRAIL kill | KKLEB cytotox | TRAIL sens C8 | PPC-1 tox
Cc1ccc(NS(=O)(=O)c2ccc(OCC(=O)NCC3CCCO3)cc2)cc1 (configuration not stated) | 16 | 3 | -2 | -8 | 10 | -2 | .
CCOC(=O)c1ccc(-n2cccc2/C=C2\NC(=O)NC2=O)cc1 | 7 | -2 | -4 | . | -14 | 10 | .
CCN1/C(=C/c2ccc3cc(C)cc(C)c3[n+]2CC)Sc2cc(C)ccc21 | -15 | -5 | -245 | 22 | -53* | 32 | 34
CCn1nnc(NC(=O)c2ccc(C(C)(C)C)cc2)n1 | -107 | -5 | -2 | 57* | -7 | 78* | 42
O=C(NCC1CC1)c1ccc2c3n(nc2c1)-c1ccccc1CO3 | -166 | -5 | -50 | 80* | -47 | 83* | 76*
COc1ccc(C(C)NC(=O)C2CCCO2)cc1OC (configuration not stated) | 8 | 1 | 10 | -6 | 2 | -1 | -11
COc1ccc(C(=O)Nn2c(SCC(=O)NCc3ccco3)nc3ccccc3c2=O)cc1 | 33 | -2 | 9 | 34 | -6 | 33 | 35
COc1ccc(/C=C/C(=O)NCC(c2ccc(F)cc2)N2CCOCC2)cc1OC (configuration not stated) | 11 | 0 | 10 | -7 | 2 | -7 | .
COc1ccc(/C=C/c2nc3ccccc3n2Cc2ccc(OC)c(OC)c2)cc1 | -198 | 1 | 11 | 56* | -9 | 33 | 55*
CN(C)c1cccc(C(=O)N/N=C/c2ccccc2F)c1 | -10 | -1 | -16 | 62* | -5 | 79* | 59*
O=C(Nc1ccccn1)c1sc2cccc(F)c2c1Cl | -129 | -1 | -13 | 81* | -48 | 81* | 83*
O=C(O)CCC(NC(=O)c1ccc(Cl)cc1)C(=O)O (configuration not stated) | 6 | 2 | 5 | 13 | -4 | 1 | .
Cc1cc(Cl)cc(C)c1OCC(=O)NC1CCCCCC1 | -77 | -3 | 18 | . | 7 | -5 | .
COc1cc(OC)cc(C(=O)NNC(=O)CCC(=O)c2cccs2)c1 | 12 | 0 | 9 | . | 1 | -5 | .
COc1nc(OC)nc(N2CCC(C(=O)NCc3cccs3)CC2)n1 | 11 | 2 | -15 | -1 | 6 | -4 | 2
O=C(COc1ccc(Cl)cc1)OCC(=O)c1ccc[nH]1 | 5 | 0 | 14 | . | -2 | 17 | .
CCCn1c(C)cc(C(=O)COc2ccc(C)nc2[N+](=O)[O-])c1C | 26 | 0 | -4 | 19 | 0 | 4 | .
C(=N\Nc1nc2ccccc2[nH]1)/c1cccc2cccnc12 | -190 | -1 | 13 | 53* | -31 | 19 | 52*
COc1ccc(N=CC2=C(O)c3ccccc3C2=O)c(OC)c1 | 55* | -6 | -15 | 82* | -77* | 92* | 85*
O=C1/C(=C\c2ccc(-c3ccccc3[N+](=O)[O-])o2)C(c2ccccc2)=NN1c1ccccc1 | 14 | 4 | 17 | 2 | -4 | -10 | .
Cc1ccc(S(=O)(=O)CC(CN2CCOCC2)N2CCOCC2)cc1 (configuration not stated) | 9 | -2 | -11 | 0 | 13 | -7 | .
COc1ccc(Cc2nnc(NC(=O)c3cccc(F)c3)s2)cc1OC | 2 | 0 | 23 | . | -2 | -15 | .
N=c1n(N)c2ccccc2n1CC(=O)c1ccc(Br)cc1 | -131 | 0 | -38 | . | 12 | 18 | .
CCOC(=O)N1CCN(C(=O)COC(=O)CN(C)S(=O)(=O)c2ccc(NC(C)=O)cc2)CC1 | 11 | 1 | -2 | . | -7 | -8 | .
CC(C)(C)c1ccc(C(=O)Nc2ccc(Cl)cc2)cc1 | -175 | -2 | -24 | 22 | -1 | 20 | .
SMILES | HIF-2a inh | hiPSC survival | CF NFkB block | PPC-1+TRAIL kill | KKLEB cytotox | TRAIL sens C8 | PPC-1 tox
CC(C)C(=O)N1CCC1(C)C(=O)Nc1ccc2cn[nH]c2c1 (configuration not stated) | 16 | 0 | 28 | . | -8 | 6 | .
O=C(NCc1ccccc1Cl)C1CCC(=O)N(CCCN2CCCC2=O)C1 (configuration not stated) | 4 | -1 | -8 | . | 24 | -1 | .
Cc1nc2nc(NC(=O)c3ccco3)nn2c(C)c1Cl | -150 | 1 | -1 | . | 11 | -26 | .
O=C(Nc1ccccc1)C1Cc2c(-c3cccc(F)c3)ccnc2O1 (configuration not stated) | 4 | -1 | -11 | . | 5 | -8 | .
Cc1cc2nc(-c3ccc(SCC(=O)N4CCOCC4)nc3)[nH]c2cc1C | -242 | -3 | -4 | 58* | -33 | 68* | 58*
C[C@@H]1CCC(=O)N(CC[C@H](Oc2ccccc2)c2ccccc2)CC1 | -13 | -2 | -19 | . | 8 | -7 | .
Cc1cc(C)cc(-n2c(C)nc3cc(C(=O)O)ccc32)c1 | 22 | 0 | -5 | -11 | -6 | -10 | .
C[C@]12CCC(=O)C=C1CCC1C2CC[C@@]2(C)C1CCC21OCCO1 (some centres not stated) | 8 | -1 | 6 | . | -3 | -3 | .
CCOC(=O)c1ccc(Nc2cc(C)nc(C)c2C(=O)OCC)cc1 | 16 | 1 | 15 | 4 | -1 | 11 | -2
CCCC(C(=O)NC1CCCC1)N(CC1CCCO1)C(=O)CNS(=O)(=O)c1ccccc1 (configuration not stated) | 10 | 0 | 6 | . | 1 | -11 | .
COc1cc2nc(CN(C)Cc3ccc(C(C)(C)C)cc3)[nH]c(=O)c2cc1OC | -18 | -2 | 4 | 59* | -18 | 65* | 58*
Cc1cccc(C(=O)NCCCNC(=O)c2cccnc2)c1 | 2 | 0 | 2 | . | 5 | -27 | .
CCCCNC(=O)COC(=O)c1ccc(F)cc1Cl | 2 | -2 | -1 | 24 | -4 | -6 | .
O=C(COC(=O)c1ccc(Br)o1)NCc1ccccc1Cl | 10 | 0 | 17 | . | -19 | -33 | .
Cc1ccc(-c2cc(C(=O)N3CCCC3)no2)cc1 | 11 | -4 | -26 | 66* | -22 | 68* | 68*
Cc1ccc(-c2cc(C(=O)NCc3ccc4c(c3)OCO4)no2)cc1 | -118 | -1 | -3 | 9 | 4 | 9 | .
Cc1cc(NCCCn2ccnc2)n2nc(C)c(-c3ccccc3)c2n1 | -203 | 1 | 4 | 24 | -23 | 27 | .
Cc1ccc2oc(-c3cccc(N)c3)nc2c1 | -70 | -2 | -48 | 55* | -1 | 63* | 56*
Cc1ccc(NC(=O)CN2C(=O)NC3(CCCCC3C)C2=O)cc1S(=O)(=O)N1CCOCC1 (configuration not stated) | 15 | 2 | -35 | . | 19 | -17 | .
COc1cccc(N2CCN(S(=O)(=O)c3ccc4c(c3)NC(=O)C(C)C(=O)N4)CC2)c1 (configuration not stated) | 26 | 0 | 15 | . | 14 | 7 | .
CC(C)[C@@H]1N[C@]2(C(=O)Nc3ccccc32)[C@@H]2C(=O)N(c3cccc(C(F)(F)F)c3)C(=O)[C@@H]21 | 5 | 1 | -11 | 16 | 10 | -7 | .
